The target in assay [1] is Lysosomal acid glucosylceramidase (Homo sapiens) (UniProt P04062). Kind of assay: Glucocerebrosidase-p2 (AID 348; in the data active = potency below about 10 µM; note: potency is the fitted concentration of half-maximal effect). To be noted: purified GBA, blue fluorogenic substrate, 40 min. In outline: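 Compounds titrated from 0.6 nM upwards against 0.2 nM enzyme in pH 5.9 citric acid/KH2PO4, taurocholate, tween-20; blue fluorogenic substrate 80 uM, 40 min room temperature, stopped and read Ex 365/Em 440 for AC50.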
Lysosomal acid glucosylceramidase (Homo sapiens), sequence (P04062 whole entry, looked up): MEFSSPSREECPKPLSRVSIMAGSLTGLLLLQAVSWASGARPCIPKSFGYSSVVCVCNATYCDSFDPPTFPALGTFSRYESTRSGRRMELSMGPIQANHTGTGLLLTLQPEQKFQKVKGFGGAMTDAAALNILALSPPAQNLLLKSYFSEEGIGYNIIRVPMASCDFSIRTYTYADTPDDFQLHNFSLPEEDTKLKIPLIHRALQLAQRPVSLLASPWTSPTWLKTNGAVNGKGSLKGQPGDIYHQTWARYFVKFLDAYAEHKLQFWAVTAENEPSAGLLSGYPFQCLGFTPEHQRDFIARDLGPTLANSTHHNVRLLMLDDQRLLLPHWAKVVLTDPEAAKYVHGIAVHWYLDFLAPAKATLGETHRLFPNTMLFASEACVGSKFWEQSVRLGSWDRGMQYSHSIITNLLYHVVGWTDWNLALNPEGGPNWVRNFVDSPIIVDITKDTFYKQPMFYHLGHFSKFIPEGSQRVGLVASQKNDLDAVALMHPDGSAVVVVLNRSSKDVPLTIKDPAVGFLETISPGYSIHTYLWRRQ

Assay [2] is described as follows: AP1 Signaling Pathway (AID 357; active = well fitted curve in either direction with a large enough effect, not every such curve was filed as active;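 note: ME-180 reporter cells stimulated with EGF at its EC50 level; % is set by controls: 0 for no effect and ±100 for the full control effect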). To be noted: ME-180 AP-1-bla reporter, EGF-induced, beta-lactamase ratio, 5 h; at 7.69 µM (top of the series) unless noted. In outline:
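In this screen, ME-180 cells in Opti-MEM with 0.5% dialyzed FBS received EC50 EGF and compound titrations for 5 h. AP-1 reporter beta-lactamase was detected via CCF4 ratio, giving AC50 for positive and negative modulators.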

The nature of assay [3]: NFAT Signaling Pathway (AID 444; active = well fitted curve in either direction with a large enough effect, not every such curve was filed as active;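 note: carbachol stimulus at about its EC50 of 1 µM final; % is set by controls: 0 for no effect and ±100 for the full control effect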). The settings on record: Jurkat NFAT-bla M1, carbachol, beta-lactamase ratio, 5 h; at 7.69 µM (top of the series) unless noted. In outline:
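Jurkat cells carrying an NFAT-driven β-lactamase reporter and co-transfected muscarinic M1 receptor were treated with compound plus carbachol (1 uM final, an EC50 level) for 5 h at 37 °C. CCF4 loading followed for 1 h at RT; 460/530 nm ratio gave %activity.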

Assay [4] in a line: Stat Signaling Pathway (AID 446; active = well fitted curve in either direction with a large enough effect, not every such curve was filed as active;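 note: ME-180 cervical cancer cells given 40 pM IL-6 alongside compound; SIE-controlled beta-lactamase reporter measured as 460/530 nm FRET emission ratio; % is set by controls: 0 for no effect and ±100 for the full control effect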). The settings on record: ME-180 (cervical carcinoma) SIE beta-lactamase reporter, IL-6 stimulated, 5 h; at 7.69 µM (top of the series) unless noted. The procedure, abridged:
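ME-180 SIE-bla cells; overnight plating; cpd + IL-6 40 pM, 5 h, 37 C; LiveBLAzer 2.5 h RT; 460/530 nm emission ratio. Normalized to 300 pM IL-6 and 125 nM JAK inhibitor controls.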

Assay [5] has as its target Glucocorticoid receptor (Homo sapiens) (UniProt P04150). Kind of assay: GR-GFP Redistribution (AID 450;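 active = compounds whose dose series gives a full or clear partial fitted curve of increased nuclear translocation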; note: potency is the fitted concentration of half-maximal effect). The settings on record: U2OS GR-GFP nuclear translocation, laser cytometry, 2 h.
Assay [6] has the same target. Kind of assay: GR-EFC Redistribution (AID 451; calls by dose curve; note: potency is the fitted concentration of half-maximal effect). To be noted: CHO-K1 GR-EFC translocation, beta-gal luminescence, 2 h. The procedure, abridged:
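CHO-K1 cells stably expressing nuclear-localized β-gal enzyme acceptor and GR fused C-terminally to the enzyme donor fragment; ligand-driven nuclear translocation restores β-gal by complementation. Compounds titrated up to 46 uM final, 2 h at 37 °C; luminescence read.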

Assay [7] deals with Mitogen-activated protein kinase 10 (Mus musculus) (UniProt Q61831). Kind of assay: JNK3 AlphaScreen Assay (AID 530; active = well fitted curve in either direction with a large enough effect, not every such curve was filed as active;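 note: kinase came from lysate of stimulated human HepG2 cells; % is set by controls: 0 for no effect and ±100 for the full control effect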). The settings on record: JNK3 lysate, c-Jun phosphorylation; series mostly up to 57.1 µM. The procedure, abridged: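 JNK3 came from HepG2 lysates pre-activated with IL-1beta and TNF-alpha and phosphorylated biotinylated GST-cJun (1-79) at 10 uM ATP, pH 7.6, room temperature. Compounds were titrated. AlphaScreen signal used anti-phospho-cJun (Ser73) antibody.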
Background: Alpha assays give light when donor and acceptor beads are brought close together.

Assay [8] deals with 3',5'-cyclic-AMP phosphodiesterase 4B (Homo sapiens) (UniProt Q07343). Kind of assay: qHTS Assay for Inhibitors of PDE-IV (AID 607; active = well fitted activation curve with a large enough effect in the main read-out, with a control signal flat, not every such curve was filed as active; note: % of control where 0% means no effect). To be noted: HEK293 ACTOne CNG channel cells, membrane potential fluorescence; series mostly up to 22.9 µM. In outline:
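ACTOne HEK293 cells carry a modified cAMP-gated CNG channel and express endogenous PDE4; plated 1000 cells/well, compounds up to 22.9 uM final. Membrane-potential dye fluorescence (ex 535/em 590) was read; parental cells received 10 uM forskolin + 100 uM RO 20-1724.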
A general note: In qHTS, concentration-response curves come from the screen itself.

In assay [9] the target is Cytochrome P450 3A4 (Homo sapiens) (UniProt P08684). Kind of assay: qHTS Assay for Activators of Cytochrome P450 3A4 (AID 885). Note: nearly all actives have a fitted effect of over 65% in size. The settings on record: recombinant CYP3A4, Luciferin-PPXE luminescence, 60 min; series mostly up to 57.1 µM. The procedure, abridged: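 20nM CYP3A4 + 25uM Luciferin-PPXE (=KM), 200mM KPO4; cpd 10 min RT; NADPH regen, 60 min RT; stop w/ detection buffer, 20 min; luminescence. Normalized to 57 uM ketoconazole.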
Cytochrome P450 3A4 (Homo sapiens), sequence (P08684 whole entry, looked up): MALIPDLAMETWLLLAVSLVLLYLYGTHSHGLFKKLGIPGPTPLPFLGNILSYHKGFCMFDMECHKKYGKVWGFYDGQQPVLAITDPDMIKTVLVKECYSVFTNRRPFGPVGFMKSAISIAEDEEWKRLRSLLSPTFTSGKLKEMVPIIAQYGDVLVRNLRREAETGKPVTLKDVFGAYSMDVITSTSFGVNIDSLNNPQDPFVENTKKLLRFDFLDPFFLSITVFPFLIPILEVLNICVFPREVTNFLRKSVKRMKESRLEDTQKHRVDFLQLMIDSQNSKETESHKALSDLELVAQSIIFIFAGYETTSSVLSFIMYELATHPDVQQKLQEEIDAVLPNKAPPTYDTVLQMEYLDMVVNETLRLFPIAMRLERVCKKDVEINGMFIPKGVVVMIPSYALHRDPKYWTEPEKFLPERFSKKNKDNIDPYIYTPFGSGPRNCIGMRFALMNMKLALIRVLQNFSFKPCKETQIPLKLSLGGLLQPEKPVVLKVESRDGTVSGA

Assay [10] is described as follows: qHTS Assay for Lipid Storage Modulators (AID 1519; calls by dose curve). The settings on record: Drosophila S3 cells, BODIPY lipid droplet/cell ratio, laser cytometry, cells loaded with oleic acid; for activity change, negative = inhibition: at 57.5 µM (top of the series). In outline: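 Cells seeded at 5,000 per well were treated with compounds over a concentration series and loaded with oleic acid (400 uM, as added). Lipid droplet fluorescence (488 nm excitation, 500-530 nm channel) was read by laser-scanning cytometry and normalized to 20 uM Triacsin C.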

Assay [11] addresses Dual specificity protein kinase CLK4 (Homo sapiens) (UniProt Q9HAZ1). Kind of assay: qHTS Assay for Inhibitors of CDC-like Kinase 4 (Kinase-Glo Assay) (AID 1770). Note: nearly all actives have a fitted effect of over 65% in size. Note: potency is the fitted concentration of half-maximal effect. The settings on record: recombinant Clk4, Kinase-Glo ATP depletion luminescence; series mostly up to 66.7 µM. The procedure, abridged: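 Substrate mix (RS peptide 100 uM, ATP 1 uM) dispensed, compound pinned in, then Clk4 added to 25 nM final. Incubated 4.5 h at RT; Kinase-Glo reagent added, luminescence read after 5 min.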

Assay [12] shares this target. Kind of assay: qHTS Assay for Inhibitors of CDC-like Kinase 4 (ADP-Glo Assay) (AID 1771). Note: nearly all actives have a fitted effect of over 70% in size. Note: potency is the fitted concentration of half-maximal effect. The settings on record: recombinant CLK4, ADP-Glo luminescence; series mostly up to 80 µM. In outline:
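Clk4 (25 nM) was incubated 1 hr at room temperature with 100 uM RS repeat peptide and 1 uM ATP in buffer with 2 mM MgCl2, 0.5 mM EGTA, 2.5 mM DTT. ADP formed was quantified by ADP-Glo luminescence.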

The target is the same in assay [13]. Kind of assay: qHTS Assay for Inhibitors of CDC-like Kinase 4 (ADP-FP Assay) (AID 1795).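 Note: recombinant human CLK4 phosphorylating RS repeat peptide at 1 µM ATP; % is set by controls: 0 for no effect and ±100 for the full control effect; nearly all actives have a fitted effect of over 60% in size.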 The settings on record: Transcreener ADP fluorescence polarization; series mostly up to 50 µM. In outline:
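Clk4 6.25 nM; RS peptide 100 uM; ATP 1 uM; 25 mM Tris pH 7.5, 10 mM MgCl2; 1 h reaction. ADP detected via antibody/orange tracer FP displacement; TG003 positive control.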

Assay [14] has as its target Ubiquitin carboxyl-terminal hydrolase 1 (Homo sapiens) (UniProt O94782). Kind of assay: Inhibitors of USP1/UAF1: Pilot qHTS (AID 504865).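 Note: rhodamine fluorescence freed from ubiquitin-rhodamine substrate followed over time; top concentration of the series differs between compounds; % is set by controls: 0 for no effect and ±100 for the full control effect; nearly all actives have a fitted effect of over 35% in size.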 The settings on record: purified USP1/UAF1, Ub-rhodamine cleavage fluorescence; series mostly up to 54.9 µM. In outline: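 In 50mM HEPES pH 7.8 containing 0.5mM EDTA, 1mM TCEP, 0.1 mg/ml BSA and 0.01% Tween-20, 1nM USP1/UAF1 is exposed to compound for 15 min, then Ub-Rho (150nM final) is added and fluorescence is read over time.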

Assay [15] in a line: Primary qHTS for small molecule stabilizers of the endoplasmic reticulum resident proteome: Secreted ER Calcium Modulated Protein (SERCaMP) assay (AID 1508630). Note: % is set by controls: 0 for no effect and ±100 for the full control effect. The settings on record: SH-SY5Y GLuc-SERCaMP (Gaussia luciferase released on ER calcium loss) secretion, thapsigargin, luminescence; series mostly up to 38.4 µM. In outline: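 GLuc-SERCaMP-expressing SH-SY5Y cells, pretreated 16 h with compound, are challenged with thapsigargin to empty ER calcium stores; after 4 h, coelenterazine is added directly to the medium and luminescence is imaged.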

[16] abbreviates: measured here: cell count channel max response.
Where [17] appears, read: measured here: lipid channel max response.

Results filed as inconclusive are left out. The source made the active and inactive calls. Unless noted, calls come from the whole dose curve; as a rule, active = well fitted curve in the direction sought with a large enough effect; inconclusive = small, poorly fitted or top-dose-only effect, or another doubt; inactive = no such curve, though single readings can be large; an effect the other way counts as inactive or inconclusive. A value given as a limit tells only on which side of the number the result lay.

Glucocorticoid receptor (Homo sapiens), sequence (P04150 whole entry, looked up): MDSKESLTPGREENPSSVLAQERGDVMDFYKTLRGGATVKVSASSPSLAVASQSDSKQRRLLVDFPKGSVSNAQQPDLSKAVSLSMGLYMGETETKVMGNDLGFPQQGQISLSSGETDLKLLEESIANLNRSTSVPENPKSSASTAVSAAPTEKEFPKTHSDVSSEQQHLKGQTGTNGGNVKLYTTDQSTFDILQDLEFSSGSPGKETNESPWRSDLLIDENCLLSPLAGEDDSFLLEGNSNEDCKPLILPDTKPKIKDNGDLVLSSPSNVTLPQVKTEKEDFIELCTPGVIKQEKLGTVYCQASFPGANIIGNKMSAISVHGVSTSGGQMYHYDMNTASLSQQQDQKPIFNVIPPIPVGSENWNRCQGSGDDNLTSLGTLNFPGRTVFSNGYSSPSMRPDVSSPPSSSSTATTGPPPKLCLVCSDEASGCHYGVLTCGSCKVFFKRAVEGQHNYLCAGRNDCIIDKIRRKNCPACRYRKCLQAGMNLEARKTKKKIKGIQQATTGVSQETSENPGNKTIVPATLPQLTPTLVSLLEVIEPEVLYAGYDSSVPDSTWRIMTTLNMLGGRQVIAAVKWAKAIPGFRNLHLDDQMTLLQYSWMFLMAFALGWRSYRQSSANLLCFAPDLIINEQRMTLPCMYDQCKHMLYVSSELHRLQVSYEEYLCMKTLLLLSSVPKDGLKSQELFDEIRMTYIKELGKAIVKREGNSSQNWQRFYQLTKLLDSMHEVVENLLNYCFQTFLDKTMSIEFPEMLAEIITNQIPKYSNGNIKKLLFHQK
Dual specificity protein kinase CLK4 (Homo sapiens), sequence (Q9HAZ1 whole entry, looked up): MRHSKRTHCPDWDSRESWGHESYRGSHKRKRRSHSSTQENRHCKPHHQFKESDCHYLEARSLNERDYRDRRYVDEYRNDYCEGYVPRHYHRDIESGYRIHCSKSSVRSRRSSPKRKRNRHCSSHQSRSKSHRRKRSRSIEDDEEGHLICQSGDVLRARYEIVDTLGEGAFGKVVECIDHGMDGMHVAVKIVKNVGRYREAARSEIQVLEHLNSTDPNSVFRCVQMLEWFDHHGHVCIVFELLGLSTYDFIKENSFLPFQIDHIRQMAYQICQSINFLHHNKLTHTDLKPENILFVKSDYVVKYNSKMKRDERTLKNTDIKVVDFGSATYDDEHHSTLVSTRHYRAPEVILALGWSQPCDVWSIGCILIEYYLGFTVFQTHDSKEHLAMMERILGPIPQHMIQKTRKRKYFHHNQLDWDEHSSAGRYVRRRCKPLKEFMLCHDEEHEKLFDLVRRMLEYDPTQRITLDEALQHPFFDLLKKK
3',5'-cyclic-AMP phosphodiesterase 4B (Homo sapiens), sequence (Q07343 whole entry, looked up): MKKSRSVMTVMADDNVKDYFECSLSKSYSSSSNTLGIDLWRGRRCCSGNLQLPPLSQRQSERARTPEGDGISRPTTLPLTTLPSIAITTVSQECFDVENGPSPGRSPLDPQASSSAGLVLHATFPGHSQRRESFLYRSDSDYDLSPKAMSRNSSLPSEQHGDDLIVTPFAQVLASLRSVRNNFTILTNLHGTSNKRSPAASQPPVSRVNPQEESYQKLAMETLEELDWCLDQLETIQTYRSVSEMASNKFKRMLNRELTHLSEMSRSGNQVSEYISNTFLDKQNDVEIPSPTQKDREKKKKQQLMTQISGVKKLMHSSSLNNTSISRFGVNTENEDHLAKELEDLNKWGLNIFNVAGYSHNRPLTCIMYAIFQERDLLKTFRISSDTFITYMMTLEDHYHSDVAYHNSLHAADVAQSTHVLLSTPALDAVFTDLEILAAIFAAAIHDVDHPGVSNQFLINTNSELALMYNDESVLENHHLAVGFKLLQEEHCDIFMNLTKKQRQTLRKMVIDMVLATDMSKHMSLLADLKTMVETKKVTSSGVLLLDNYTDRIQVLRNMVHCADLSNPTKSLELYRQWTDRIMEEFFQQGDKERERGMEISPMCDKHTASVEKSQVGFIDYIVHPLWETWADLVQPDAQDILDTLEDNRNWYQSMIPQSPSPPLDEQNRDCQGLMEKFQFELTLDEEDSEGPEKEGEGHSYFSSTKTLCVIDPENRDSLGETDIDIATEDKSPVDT
Ubiquitin carboxyl-terminal hydrolase 1 (Homo sapiens), sequence (O94782 whole entry, looked up): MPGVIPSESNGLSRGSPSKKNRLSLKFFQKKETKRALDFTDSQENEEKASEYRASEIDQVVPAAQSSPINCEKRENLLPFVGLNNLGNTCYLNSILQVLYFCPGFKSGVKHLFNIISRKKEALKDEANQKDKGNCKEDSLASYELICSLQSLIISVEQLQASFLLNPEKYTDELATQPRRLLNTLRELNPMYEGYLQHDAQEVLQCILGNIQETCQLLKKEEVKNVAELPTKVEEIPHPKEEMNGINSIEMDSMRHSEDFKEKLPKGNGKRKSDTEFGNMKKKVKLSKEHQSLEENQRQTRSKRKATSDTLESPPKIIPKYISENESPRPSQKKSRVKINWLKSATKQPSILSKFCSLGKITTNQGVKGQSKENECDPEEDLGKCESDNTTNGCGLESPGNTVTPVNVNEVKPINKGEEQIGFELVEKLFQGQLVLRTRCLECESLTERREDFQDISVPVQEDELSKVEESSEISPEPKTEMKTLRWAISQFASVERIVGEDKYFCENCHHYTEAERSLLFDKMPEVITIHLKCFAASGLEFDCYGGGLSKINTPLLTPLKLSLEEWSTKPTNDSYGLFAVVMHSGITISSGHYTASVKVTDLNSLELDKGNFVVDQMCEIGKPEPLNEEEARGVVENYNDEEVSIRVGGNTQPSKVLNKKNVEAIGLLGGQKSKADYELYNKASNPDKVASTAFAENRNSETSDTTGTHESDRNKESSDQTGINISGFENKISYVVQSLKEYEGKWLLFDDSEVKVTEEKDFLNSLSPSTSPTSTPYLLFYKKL

For `CN1CCN(c2ncc3nc(CCc4ccccc4)c(=O)n(C4CC4)c3n2)CC1`, the results for the Potency in [1], in assay [5] and in assay [6] were > 11.4 µM (inactive), > 9.22 µM (inactive) and > 46 µM (inactive), respectively. The activity change, negative = inhibition in assay [2] is 10.3% (inactive); in assay [3], 15.1% (inactive); in assay [10], 1.8% (inactive). Moreover, the activity, negative = inhibition in assay [4] was -7.8% (inactive). The call in assay [7] was inactive. Further, the Potency entry in assay [8], in assay [9], in assay [11], in assay [12], in assay [13] and in assay [14] was “inactive” each time. The Potency result in [15] was “inactive”. The max response in assay [10] (setting [16]) turned out to be 15.9%; in assay [10] (setting [17]), 14.9%.
As to `O=c1c(CCc2ccccc2)nc2cnc(N3CCOCC3)nc2n1Cc1cccs1`, the Potency in assay [1] is > 11.4 µM (inactive); in assay [5], > 9.22 µM (inactive); in assay [6] it was > 46 µM (inactive). In addition, the values for the activity change, negative = inhibition in [2], in [3] and in assay [10] were -2.34% (inactive), -3.56% (inactive) and 8.99% (inactive), respectively. For the same compound, in assay [4], the activity, negative = inhibition was 2.46% (inactive). The compound was called inactive in [7]. Moreover, the max response in assay [10] (setting [16]) is 7.22%; in [10] (setting [17]), 18.4%. In addition, the Potency entry in assay [11], in assay [12], in assay [13], in assay [14] and in [15] was “inactive” in each case.
`Cc1noc(C)c1-c1cc(NCCN2CCOCC2)ncn1`: the Potency was > 11.4 µM (inactive) in [1]; > 46 µM (inactive) in [5]; > 46 µM (inactive) in assay [6]; 25.1 µM (active) in [11]; 22.4 µM (active) in [12]. Moreover, the activity change, negative = inhibition in assay [2] is 27.9% (inactive); in assay [3], 20.1% (inactive); in assay [10] it was 6.08% (inactive). Further, the activity, negative = inhibition in assay [4] is 0.606% (inactive). For the same compound, the result in assay [7] was inactive. In addition, the Potency entry in assay [8], in [13], in assay [14] and in assay [15] was “inactive” throughout. The values for the max response in assay [10] (setting [16]) and in assay [10] (setting [17]) were 23.5% and 29.1%, respectively.
`Cc1nc2cnc(N3CCOCC3)nc2n(Cc2ccc(F)cc2)c1=O`: the Potency is > 11.4 µM (inactive) in [1], > 9.22 µM (inactive) in assay [5] and > 46 µM (inactive) in assay [6]. For the same compound, the activity change, negative = inhibition in assay [2] is -3.91% (inactive); in [3], -17.2% (inactive); in [10], 2.61% (inactive). In addition, in [4], the activity, negative = inhibition was 4.04% (inactive). For the same compound, the result in assay [7] was inactive. For the same compound, the max response was found to be 13.7% in assay [10] (setting [16]) and 15.9% in [10] (setting [17]). Moreover, the Potency result in assay [11], in assay [12], in [13], in assay [14] and in assay [15] was “inactive” throughout.
With `COCCn1c(=O)c(-c2ccc(F)cc2)nc2cnc(OC)nc21`, the Potency was > 11.4 µM (inactive) in [1], > 9.22 µM (inactive) in assay [5] and > 46 µM (inactive) in [6]. Besides, the activity change, negative = inhibition was -3.31% (inactive) in assay [2], 15.2% (inactive) in assay [3] and 4.45% (inactive) in assay [10]. The activity, negative = inhibition in assay [4] is -15% (inactive). Besides, in assay [7], the outcome was inactive. Besides, the Potency entry in [8], in [11], in [12], in assay [13], in [14] and in [15] was “inactive” in each case. Also, the max response in [10] (setting [16]) stood at 6.98%; in [10] (setting [17]), 9.8%.
As for `CNc1ncncc1-c1c(C)noc1C`, the Potency was > 11.4 µM (inactive) in assay [1], > 46 µM (inactive) in assay [5] and > 46 µM (inactive) in [6]. Further, the results for the activity change, negative = inhibition in [2], in assay [3] and in assay [10] were -14.2% (inactive), -0.793% (inactive) and 7.32% (inactive), respectively. Moreover, in [4], the activity, negative = inhibition was 11.7% (inactive). For the same compound, the compound was called inactive in [7]. The Potency result in assay [8], in [11], in [12], in assay [13], in assay [14] and in assay [15] was “inactive” throughout. The max response was found to be 37% in [10] (setting [16]) and 45.6% in assay [10] (setting [17]).

Values taken from PubChem BioAssay (NCATS).
